SMILES strings stand for the structures. In all, about 360,000 compounds went through this assay and about 3,700 (1%) were called active. Shown is part of a subset that was picked to be rich in actives. Unmarked numbers belong to inactive results. Cut-off read from the data, not from the text of the source: active = activation above about 30%; inactive = the rest.

For this assay, the target named is D(1A) dopamine receptor (Homo sapiens) (UniProt P21728). The assay can be described thus: Allosteric Agonists of the Human D1 Dopamine Receptor: qHTS. Note: 0% is about no effect. The note with it: HEK293 T-REx D1 cells, calcium flux, agonist mode; at 2 µM; active compounds read high. The essentials: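 Tetracycline-induced HEK293 TREx D1 cells, force-coupled to calcium signalling, were dye-loaded with a no-wash calcium kit. Compound was pin-added after a 10 s baseline. Fluorescence was read kinetically at 1 cycle/s for 180 s, with calcium rises flagged as agonism.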
Chain of D(1A) dopamine receptor (Homo sapiens) (P21728 whole entry, looked up): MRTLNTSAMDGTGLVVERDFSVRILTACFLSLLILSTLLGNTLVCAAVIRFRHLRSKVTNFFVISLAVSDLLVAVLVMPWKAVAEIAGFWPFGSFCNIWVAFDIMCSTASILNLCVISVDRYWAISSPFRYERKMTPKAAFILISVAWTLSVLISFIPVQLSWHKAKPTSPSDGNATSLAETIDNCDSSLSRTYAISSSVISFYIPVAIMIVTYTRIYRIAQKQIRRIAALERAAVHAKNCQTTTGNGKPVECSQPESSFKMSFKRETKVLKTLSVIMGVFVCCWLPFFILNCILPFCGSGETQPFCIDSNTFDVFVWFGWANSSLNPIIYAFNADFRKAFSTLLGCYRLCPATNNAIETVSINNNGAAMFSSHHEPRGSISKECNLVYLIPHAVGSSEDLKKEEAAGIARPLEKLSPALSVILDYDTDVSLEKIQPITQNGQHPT
(Quantitative high-throughput screening tests each substance at several concentrations.)
On to `CC(NC(=O)c1cc(-c2ccccc2)on1)c1ccccc1` (stereo not drawn), for which the activation was 94.3% (active). With `COc1cc(OC)c(N2CC(C(=O)Nc3cc(Cl)ccc3N3CCOCC3)CC2=O)cc1Cl` (stereo not drawn), the activation is 6.25%. With `O=Cc1cn(-c2ccccc2)nc1-c1ccccn1` the figure was -0.0617%; with `COc1ccc(N2CCN(C(=O)[C@@H](NC(=O)c3cc(OC)cc(OC)c3)C(C)C)CC2)cc1`, -0.0979%; with `Cc1ccc(N2CC(NC(=O)Cc3cccs3)CC2=O)cc1` (stereo not drawn), -0.478%. `COC(=O)c1scc(-c2ccccc2)c1S(=O)(=O)Nc1ccccc1`: the activation was 3.73%. With `COc1cccc(C(=O)NNC(=O)/C=C/c2ccccc2)c1` the figure was 1.13%; with `CCOC(=O)c1c(C)oc2nc(C)nc(N3CCN(c4ccc(OC)cc4)CC3)c12`, 0.866%. For `O=C(CSc1oc(-c2ccco2)nc1S(=O)(=O)c1ccccc1)c1ccc(Cl)cc1` the value was 5.58%; for `N#C/C(=C\c1ccccc1F)c1nc2ccccc2c(=O)[nH]1`, 6.41%; for `Cc1ccccc1CNC(=O)C(=O)NCC(c1cccs1)S(=O)(=O)c1cccs1` (stereo not drawn), 25.2%. For `N=c1n(Cc2ccc(Cl)cc2)c2ccccc2n1CC(O)c1ccco1` (stereo not drawn) the value was 92.6% (active). With `Cc1ccc(CNC(=O)CCNS(=O)(=O)c2ccc3c(c2)oc(=O)n3C)cc1`, the activation is 1.82%.

For `Cc1ccc(CNC(=O)c2ccccc2CCc2ccccc2)cc1`, the activation was 4.45%. With `O=C(Nc1ccccc1)N1CCN(C2c3ccccc3-c3ccccc32)CC1` the figure was 35.4% (active); with `CCOc1ccc(NC(=O)CC2C(=O)N(c3cccc(OC)c3)C(=O)N2C2CCCCC2)cc1` (stereo not drawn), 2.76%; with `CCOc1ccccc1CNC(=O)C1CCCN(S(=O)(=O)c2ccc3c(ccn3C)c2)C1` (stereo not drawn), 4.08%. For `COCCNC(=O)c1ccc(Cn2c(SCC(=O)NCC3CCCO3)nc3ccc(Br)cc3c2=O)cc1` (stereo not drawn) the value was 2.13%; for `COc1cccc(CNc2nccn(-c3ccc(OC)c(OC)c3)c2=O)c1`, 1.78%. Regarding `CC(C)(C)c1ccc(S(=O)(=O)N2CCN(C(=O)c3cc(-c4ccc(Br)cc4)n[nH]3)CC2)cc1`, the activation is 2.7%. For `CCN(CC)c1ccc(NC(=O)CN2C(=O)c3cccnc3Oc3ccc(Cl)cc32)c(C)c1` the value was 1.12%; for `CCCN(CCC)c1nc2c(C)cccn2c(=O)c1/C=C1/SC(=S)N(Cc2ccco2)C1=O`, 48.8% (active).

Turning to `COCCCNC(=O)c1ccc(NC(=O)c2nsc3ccccc23)cc1`, the activation is -0.261%. In the case of `COc1ccccc1N1CCN(Cc2ccc(OC)c3ccccc23)CC1`, the activation is 0.832%. For `CCOC(=O)c1c(NC(=O)NC(C)(C)C)sc2c1CCN(C)C2` the value was 3.08%; for `Cc1c(NC(=S)NCc2ccc(F)cc2)cccc1[N+](=O)[O-]`, 31.7% (active). Turning to `Cc1ccc(-c2nnc3c4ccccc4c(C)nn23)cc1NC(=O)c1cccc(Br)c1`, the activation was -0.644%. With `Cc1ccc(CN2CCC(CNC(=O)c3cnn(-c4ccccc4Cl)c3C3CCN(C(=O)OC(C)(C)C)CC3)CC2)cc1` the figure was 27.5%. With `Nc1ccc2nc3c(=O)[nH]c(=S)[nH]c3nc2c1` the figure was 108% (active); with `CCCOc1ccc(-c2c(C(=O)N/N=C/c3ccco3)nnn2-c2nonc2N)cc1`, 13.8%; with `CCOC(=O)CN1C(C(=O)c2ccccc2)=C(OC(=O)C(C)(C)C)c2ccccc2S1(=O)=O`, 2.02%. As to `O=C(CNC(=O)c1ccc(Cl)cc1Cl)OC(C(=O)Nc1cc(C(F)(F)F)ccc1Cl)c1ccccc1` (stereo not drawn), the activation was 6.6%. `O=C(CC(c1cccs1)N1Cc2ccccc2C1=O)Nc1ccc(F)c(F)c1` (stereo not drawn): the activation is 10.6%. For `Cc1cccc(NC(=O)c2ccc(F)c(S(=O)(=O)N(C)C3CCCCC3)c2)c1` the value was 0.598%; for `COc1ccccc1Cn1c(CO)nc2ccccc21`, 2.48%. For `O=C(c1cccnc1)N1CCN(S(=O)(=O)c2cccs2)CC1` the value was 1.36%; for `O=C(NC1CCN(Cc2ccccc2)CC1)c1cc(Br)c(Br)[nH]1`, 7.63%. As to `c1ccc(C2CNCc3c2ccc2ccccc32)cc1` (stereo not drawn), the activation was 45.9% (active). On to `CCOC(=O)c1c(C)[nH]c(C)c1S(=O)(=O)NCC(=O)NCc1cccc(C)c1`, for which the activation was 6.99%. With `COc1cc(CNC2CCCC2)c(Br)cc1OCc1ccccc1` the figure was 42.3% (active). For `O=C(NNC(=S)NC(=O)c1cn(-c2ccccc2)nc1-c1ccccc1)c1ccncc1` the value was 6.27%; for `CCCCc1nn2c(=O)cc(COC(=O)c3ccc(NC(=O)c4ccccc4C)cc3)nc2s1`, 4.38%; for `CN(Cc1ccccc1)C(=O)CCS(=O)(=O)c1cc(Br)cc2c1N(C(=O)C1CC1)CC2`, 0.148%. With `COc1ccc(CN2CCN(Cc3ccc(OC)c(OC)c3OC)CC2)cc1` the figure was 1.73%. `Cc1ccc(Nc2c(-c3ccc(N(C)C)cc3)nc3nc[nH]n23)cc1`: the activation is 39.9% (active). As for `CC(=O)Oc1ccccc1C(=O)Nc1ncc([N+](=O)[O-])s1`, the activation is 32.6% (active).

As for `N#Cc1c(-c2cccs2)nc(SCC(=O)c2ccc(Br)cc2)[nH]c1=O`, the activation is 27.1%.

As for `COc1cccc2c1cc1c(=O)n(CC(=O)N3CCN(c4cccc(Cl)c4)CC3)nc(C)n12`, the activation was -0.0969%. For `Cc1ccc(S(=O)(=O)N2CCC(C(=O)Nc3cc(C)ccc3C)CC2)cc1` the value was 1.28%. For `COc1ccc(C(=O)NCCCN2CCOCC2)cc1Br` the value was 5.3%; for `O=C(O)c1c(CNCc2cccc(F)c2)c2ccccc2n1Cc1ccccc1`, -1.09%; for `COc1ccc(C(=O)N2CCC(C(=O)Nc3ccc(C)cc3)CC2)cc1`, 1.17%. Consider `CCOc1ccc2nc(N3CCCN(C(=O)Nc4ccccc4C)CC3)c(C#N)cc2c1`, for which the activation was 32.7% (active). `COc1ccc(C(=O)Nc2onc3c2CCCC3)cc1`: the activation is -1.07%. For `COC(=O)c1ccccc1NC(=O)CN(Cc1ccc(Cl)cc1)S(C)(=O)=O` the value was 3.99%; for `CCc1ccc(S(=O)(=O)Nc2cc3c(C(=O)OCc4ccccc4)c(C)oc3c3ccccc23)cc1`, 5.87%. With `CCOC(=O)c1oc2ccc(S(=O)(=O)n3nc(-c4ccccc4OC)cc3N)cc2c1C` the figure was 4.93%; with `COc1cccc(C(=O)NC2CCN(C#N)CC2)c1`, 0.293%; with `Cc1cccc(S(=O)(=O)c2cn(Cc3ccccc3)c3cc(N4CCOCC4)c(F)cc3c2=O)c1`, 1.08%. For `Cc1cccc2sc(N(CCCN(C)C)C(=O)CCS(=O)(=O)c3ccccc3)nc12` the value was 44.5% (active).

In the case of `Cc1ccccc1CNC(=O)CCCn1nc(C)c2sc3ccccc3c2c1=O`, the activation was 5.39%. For `O=C1NC(=O)C2C1C(c1ccc([N+](=O)[O-])cc1)=NN2Cc1ccccc1` (stereo not drawn) the value was 44.8% (active); for `CCn1cc(CN2CCC(C(=O)Nc3cccc(-c4cccc(Cl)c4)c3)CC2)cn1`, 10.6%. For `COc1ccc(C)cc1NC(=O)C(OC(=O)c1cccc(S(=O)(=O)N(C)c2ccccc2)c1)c1ccccc1` (stereo not drawn) the value was 0.857%; for `Cc1nc(C(=O)NCc2ccccc2)sc1C1(C)CC(c2cccnc2)=NO1` (stereo not drawn), 41.4% (active). For `Cc1cc(C)cc(NC(=O)C2CCCN2S(=O)(=O)c2cccc3cccnc23)c1` (stereo not drawn) the value was 34.7% (active); for `COc1cccc(N2CCN(C(=O)CCCCCn3c(=O)[nH]c4ccccc4c3=O)CC2)c1`, 3.15%; for `Cc1cc(C)c(S(=O)(=O)N2CCC(C(=O)OCc3c(C)noc3C)CC2)c(C)c1`, 45.3% (active). With `Cc1ccc(Cl)cc1NC(=O)/C(C#N)=C\c1cn(Cc2ccc(F)cc2)c2ccccc12`, the activation is 6.19%. For `CCOC(=O)C1CCN(Cc2ccc(-c3ccccc3)cc2)CC1` the value was 5.56%.

With `COc1ccccc1N1CCN(C(CNC(=O)C(=O)NCc2ccc(C)cc2)c2cccnc2)CC1` (stereo not drawn), the activation is 3.64%. For `Cc1ccc(CNS(=O)(=O)c2ccc(-c3cc(C(F)(F)F)on3)s2)cc1` the value was 0.651%; for `Cc1c(Cl)cccc1NC(=O)C(=O)NCCc1csc2nc(-c3ccccc3F)nn12`, 8.86%; for `Cc1ccc(Nc2c(-c3ccc(C)cc3)nc3cnccn23)cc1`, 3.9%. With `CC1CCN(S(=O)(=O)c2ccc3c(c2)N(CC(=O)NCc2ccccc2Cl)C(=O)CO3)CC1` the figure was -2.16%. With `CCCCC(=O)OC1=CN(Cc2ccccc2)S(=O)(=O)c2ccccc21` the figure was 43.4% (active); with `O=C(CCN1C(=O)COc2ccccc21)NCCCN1CCN(c2ccc(F)cc2)CC1`, -0.0538%. Take `COc1cc(OC)c(OC)cc1/C=C/c1nc2cc3ccccc3cc2c(=O)n1-c1ccc(F)c(Cl)c1`: the activation was 0.411%. For `COc1cc(C(=O)NCC(c2ccc(Cl)cc2)N2CCOCC2)cc(OC)c1OC` (stereo not drawn) the value was -0.448%; for `CCCc1nc2c(c(=O)c3ccccc3n2C)c(=O)n1C1CCCCCC1`, 190% (active). For `O=C(NCCCO)c1nn(-c2ccc(Cl)cc2)nc1CO` the value was -0.511%; for `COc1cccc(NC(=O)C2CCN(c3cc(C)nc4c(-c5ccc(Cl)cc5)c(C)nn34)CC2)c1`, 0.702%; for `CCC1CCCCN1S(=O)(=O)c1ccc(NC(=O)c2cc(=O)c3ccccc3o2)cc1` (stereo not drawn), 0.0446%. With `Cc1ccc(-c2cc(C(F)(F)F)c(C#N)c(SCC(=O)Nc3ccccc3)n2)cc1` the figure was 76.6% (active). For the compound `COc1ccc(CNC(=O)c2ccc(NC(=O)N3CC4CCCN4c4ccccc43)cc2)cc1` (stereo not drawn), the activation is 0.101%. Turning to `COc1ccc(-n2c(=O)c3sc4ccccc4c3n(CC(=O)Nc3cccc(C)c3)c2=O)cc1`, the activation is 8.8%.

As to `O=c1c(NCc2cccs2)nccn1-c1ccccc1`, the activation is 2.15%. For `O=C(NCC(c1ccc2c(c1)OCO2)N1CCN(c2ccccc2)CC1)C(=O)Nc1ccccc1F` (stereo not drawn) the value was 1.27%.

For the origin of these results see PubChem BioAssay AID504660 (National Center for Advancing Translational Sciences (NCATS), 2011).
